In PubChem BioAssay AID1159580 (chemical genetic matrix, 2015):
Values joined by “and” are separate entries in the source; they are usually repeats but may differ in a detail not shown here. Equal values may be shown once. Hit rate of the full screen: of about 5,500 compounds, about 2,000 (36%) were called active. Not shown: some 18% with an inconclusive outcome. No stated cut-off is given here; in the data, active means normalized growth mostly below about 0.91 (no sharp cut-off); inconclusive means no clear call, values can overlap the other calls; inactive means mostly above about 0.92. This is one part of the list.

Assay: chemical genetic growth profiling, strain panel (AID 1159580);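 further: tested at 20 µM; growth read once vehicle control cultures reached saturation at 30 °C; 1 = growth at the plate median or of vehicle wells; lower values mean less growth of the strain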
Conditions: S. cerevisiae deletion strains, growth OD

Measured: normalized growth

CCOC(=O)[C@H](CCc1ccccc1)N[C@@H](C)C(=O)N1CCC[C@H]1C(=O)O
inactive: locus YAL021C, strain ccr4, active compounds read low 0.98 | locus YAL026C, strain drs2, active compounds read low 1 | locus YAL030W, strain snc1, active compounds read low 0.992 | locus YBL061C, strain skt5, active compounds read low 0.987 | locus YBR009C, strain hhf1, active compounds read low 1.01 | locus YBR021W, strain FUR4, active compounds read low 1.01 | locus YBR023C, strain chs3, active compounds read low 0.988 | locus YBR171W, strain sec66, active compounds read low 0.979 | locus YBR229C, strain ROT2, active compounds read low 1 | locus YBR231C, strain swc5, active compounds read low 1 | locus YBR279W, strain paf1, active compounds read low 0.973 | locus YCL011C, strain gbp2, active compounds read low 0.976 | locus YCL016C, strain dcc1, active compounds read low 0.969 | locus YCL029C, strain bik1, active compounds read low 1.02 | locus YCL061C, strain MRC1, active compounds read low 1.01 | locus YCL069W, strain vba3, active compounds read low 0.988 | locus YCR088W, strain abp1, active compounds read low 0.995 | locus YDL005C, strain med2, active compounds read low 0.995 | locus YDL035C, strain GPR1, active compounds read low 1.03 | locus YDL040C, strain nat1, active compounds read low 0.992 | locus YDL074C, strain BRE1, active compounds read low 1.02 | locus YDL101C, strain DUN1, active compounds read low 1.01 | locus YDL134C, strain PPH21, active compounds read low 1.01 | locus YDL185W, strain tfp1, active compounds read low 1.01 | locus YDL192W, strain arf1, active compounds read low 1.01 | locus YDR001C, strain nth1, active compounds read low 0.996 | locus YDR069C, strain doa4, active compounds read low 0.984 | locus YDR101C, strain arx1, active compounds read low 0.994 | locus YDR137W, strain rgp1, active compounds read low 0.988 | locus YDR159W, strain sac3, active compounds read low 0.937 | locus YDR162C, strain NBP2, active compounds read low 1.01 | locus YDR195W, strain ref2 0.981 | locus YDR297W, strain sur2, active compounds read low 1 | locus YDR318W, strain mcm21, active compounds read low 1.02 | locus YDR334W, strain swr1, active compounds read low 0.998 | locus YDR335W, strain msn5, active compounds read low 0.991 | locus YDR388W, active compounds read low 1.02 | locus YDR392W, strain spt3, active compounds read low 0.923 | locus YDR502C, strain sam2, active compounds read low 1.01 | locus YEL003W, strain gim4, active compounds read low 1 | locus YEL037C, strain rad23, active compounds read low 0.988 | locus YEL061C, strain CIN8 (second series), active compounds read low 0.999 | locus YEL061C, strain CIN8, active compounds read low 0.999 | locus YER015W, strain faa2, active compounds read low 1 | locus YER016W, strain bim1, active compounds read low 0.98 | locus YER110C, active compounds read low 1.02 | locus YER111C, strain swi4, active compounds read low 0.985 | locus YER155C, strain BEM2 (second series), active compounds read low 1.02 | locus YER155C, strain BEM2, active compounds read low 0.996 | locus YER167W, strain BCK2, active compounds read low 0.997 | locus YFR010W, strain ubp6, active compounds read low 1.01 | locus YGL078C, strain dbp3, active compounds read low 1.01 | locus YGL086W, strain mad1, active compounds read low 0.998 | locus YGL167C, strain pmr1, active compounds read low 0.99 | locus YGL173C, strain kem1, active compounds read low 0.995 | locus YGL227W, strain vid30, active compounds read low 0.996 | locus YGL240W, strain doc1, active compounds read low 0.985 | locus YGL248W, strain PDE1, active compounds read low 1 | locus YGL253W, strain hxk2, active compounds read low 0.987 | locus YGR078C, strain PAC10, active compounds read low 1.02 | locus YGR135W, strain pre9, active compounds read low 1.02 | locus YGR252W, strain gcn5, active compounds read low 1.05 | locus YHR013C, strain ard1, active compounds read low 0.967 | locus YHR027C, strain rpn1, active compounds read low 1.01 | locus YHR030C, strain SLT2, active compounds read low 0.998 and 1.03 | locus YHR079C, strain IRE1 (second series), active compounds read low 1.01 | locus YHR079C, strain IRE1, active compounds read low 1.05 | locus YHR094C, strain hxt1, active compounds read low 1.01 | locus YHR129C, strain ARP1, active compounds read low 0.998 | locus YHR142W, strain chs7, active compounds read low 0.98 | locus YHR200W, strain rpn10, active compounds read low 1.01 | locus YIL066C, strain RNR3, active compounds read low 1.01 | locus YIL073C, strain SPO22, active compounds read low 1.07 | locus YIL125W, strain kgd1, active compounds read low 1.01 | locus YIR030C, strain dcg1, active compounds read low 1.01 | locus YJL092W, strain hpr5, active compounds read low 1 | locus YJL095W, strain BCK1 (second series), active compounds read low 1 | locus YJL095W, strain BCK1, active compounds read low 1.02 and 1.03 | locus YJL115W, strain asf1, active compounds read low 0.989 | locus YJL129C, strain trk1, active compounds read low 0.954 | locus YJL134W, strain LCB3, active compounds read low 1 | locus YJL154C, strain vps35, active compounds read low 0.99 | locus YJL164C, strain tpk1, active compounds read low 0.98 | locus YJL166W, strain qcr8, active compounds read low 1 | locus YJL168C, strain set2, active compounds read low 1.01 | locus YJL187C, strain SWE1 (second series), active compounds read low 1.01 | locus YJR043C, strain POL32, active compounds read low 1.03 | locus YJR066W, strain TOR1, active compounds read low 0.985
